# According to the supplement of paper PMC10105736:
# Unmarked numbers belong to inactive results.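 The calls were made as follows: active = MAPPIT score above the 99th percentile of random reference set scores in the same batch; inactive = at or below it.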
# B1: Fkbp12 (protein)
# chain: MGVQVVPIAPGDGSTYPKNGQKVTVHYTGTLDDGTKFDSSRDRNKPFKFTIGKGEVIRGWDEGVAQLSVGQRAKLICSPDYAYGSRGHPGVIPPNSTLTFDVELLKVE
# B2: RpLP2 (protein)
# chain: MRYVAAYLLAVLGGKDSPANSDLEKILSSVGVEVDAERLTKVIKELAGKSIDDLIKEGREKLSSMPVGGGGAVAAADAAPAAAAGGDKKEAKKEEKKEESESEDDDMGFALFE
# B3: CG10681 (protein)
# chain: MSHLGLADVHQSEDATPDLESFTGFGNSAAEAFIQSLAGMVNQGDVETMIRAQKQMLQRFEKTNEMLLNCNALSQSRLKSASEDFKRHVKCLSEMKKDLDYIFRKIRIIKQKLQSQFPAIYAEVQPQRSSLAEEAEDDTEAQAKKTAETPAPAAAKPVLSTKKSAATIEYVQMEEAVDNGTVEIENELIKRVCSVETANPNDSSDCTSEDTG
# B4: GluProRS (protein)
# chain: MSIKLKANLNNPPISGLATAHLINGTVPVEIVWSKEETSLQFPDNRLLVCHSNNDVLRALARAAPDYKLYGETAIERTQIDHWLSFSLTCEDDISWALSFLDKSIAPVTYLVANKLTIADFALFNEMHSRYEFLAAKGIPQHVQRWYDLITAQPLIQKVLQSLPEDAKVKRSPQSSKEQTPAKTGERKQEGKFVDLPGAEMGKVVVRFPPEASGYLHIGHAKAALLNQYYALAFQGTLIMRFDDTNPAKETVEFENVILGDLEQLQIKPDVFTHTSNYFDLMLDYCVRLIKESKAYVDDTPPEQMKLEREQRVESANRSNSVEKNLSLWEEMVKGSEKGQKYCVRAKIDMSSPNGCMRDPTIYRCKNEPHPRTGTKYKVYPTYDFACPIVDAIENVTHTLRTTEYHDRDDQFYWFIDALKLRKPYIWSYSRLNMTNTVLSKRKLTWFVDSGLVDGWDDPRFPTVRGIIRRGMTVEGLKEFIIAQGSSKSVVFMNWDKIWAFNKKVIDPIAPRYTALEKEKRVIVNVAGAKVERIQVSVHPKDESLGKKTVLLGPRIYIDYVDAEALKEGENATFINWGNILIRKVNKDASGNITSVDAALNLENKDFKKTLKLTWLAVEDDPSAYPPTFCVYFDNIISKAVLGKDEDFKQFIGHKTRDEVPMLGDPELKKCKKGDIIQLQRRGFFKVDVAYAPPSGYTNVPSPIVLFSIPDGHTKDVPTSGLKVNAPDAKATKKASSPVSSSGQASELDSQISQQGDLVRDLKSKKAAKDQIDVAVKKLLALKADYKSATGKDWKPGQTSASSAPVPAASSSSANDAVSVNASIVKQGDLVRDLKGKKASKPEIDAAVKTLLELKAQYKTLTGQDWKPGTVPTTAAPSASAAPSVGVNDSVAQILSQITAQGDKVRELKSAKADKATVDAAVKTLLSLKADYKAATGSDWKPGTTAPAPAAAPVKVKQEKNPDPASVLTVNTLLNKIAQQGDKIRQLKSAKSEKSLVEAEVKLLLALKTDYKSLTGQEWKPGTVAPAPTTVNVIDLTGGDSGSDVGSVLSKIQAQGDKIRKLKSEKAAKNVIDPEVKTLLALKGEYKTLSGKDWTPDAKSEPAVVKKEASPVSMASPAKDELTQEINAQGEKVRAAKGNKAAKEVIDAEVAKLLALKAKYKEVTGTDFPVAGRGGGGGGGSAKKAPKEAQPKPAKPVKKEPAADASGAVKKQTRLGLEATKEDNLPDWYSQVITKGEMIEYYDVSGCYILRQWSFAIWKAIKTWFDAEITRMGVKECYFPIFVSKAVLEKEKTHIADFAPEVAWVTKSGDSDLAEPIAVRPTSETVMYPAYAKWVQSYRDLPIRLNQWNNVVRWEFKQPTPFLRTREFLWQEGHTAFADKEEAAKEVLDILDLYALVYTHLLAIPVVKGRKTEKEKFAGGDYTTTVEAFISASGRAIQGATSHHLGQNFSKMFEIVYEDPETQQKKYVYQNSWGITTRTIGVMIMVHADNQGLVLPPHVACIQAIVVPCGITVNTKDDERAQLLDACKALEKRLVGGGVRCEGDYRDNYSPGWKFNHWELKGVPLRLEVGPKDLKAQQLVAVRRDTVEKITIPLADVEKKIPALLETIHESMLNKAQEDMTSHTKKVTNWTDFCGFLEQKNILLAPFCGEISCEDKIKADSARGEEAEPGAPAMGAKSLCIPFDQPAPIAASDKCINPSCTNKPKFYTLFGRSY
# B5: z (protein)
# chain: MSAQGEGGGAGGSGGGGAGSDGGGNAGQSSTGSGTVAVTNGGNSSAKNQLPLTPRFTAEEKEVLYTLFHLHEEVIDIKHRKKQRNKYSVRETWDKIVKDFNSHPHVSAMRNIKQIQKFWLNSRLRKQYPYRDGSSSNLSSGSAKISSVSVSVASAVPQQQQQQHHQQHDSVKVEPEYQISPDASEHNPQADTFDEIEMDANDVSEIDEDPMEQQQQQQQEAQAQAQAQAQAQAQVQSAAAEMQKMQQVNAVAAAAAANATMINTHQINVDQISAEKLTLNDLLHFKTARPREEIILIKHPEATATQIHTIPTQAQQHPMATITAGGYNQQIISEIKPQQITLAQYQAQQQQQAQAQAQAQAQAQAQAQAQAQAQAQAQQLAQQQLAAAQHQQLAAAVQVHHQQQQQQQAAVAVQQQQAAAAAAVKMQLTAATPTFTFSALPTVTAATTVPAAVPVPVATASSGSANSVAVNTSTASSVSINNTSLGGGGGNGATNSSATAADSFEERMNYFKIREAELRCKEQQLATEAKRIELNKAQDELKYMKEVHRLRVEELTMKIRILQKEEEQLRKCSTS
# B6: Deaf1 (protein)
# chain: MEQVDSSTELHLNRKDLAALAEDVVKEEVILESSSHHHHHHHHQLDTKVRMVTSSSNDNSGSGGASGGTSGAGGGNGGGGVVSVPVSLPIGSMITGTTFNVITPDQLPPHFKPMLCVDNNGYLSGSTVSMGNDLKTIVIQQQQTQPGGGGGGANNAGTNTTATNTIGLNHDGSGSNNSHDSLATLEHAAGGASGVGGGGGGTGGGSSGWSENPSTQHNEVFQIRCKTTCAELYRSKLGSGGRGRCVKYKDKWHTPSEFEHVCGRGSSKDWKRSIKYGGKSLQSLIDEGTLTPHATNCSCTVCCDDEAGESASGPVRLFTPYKRRKRNQTDLDMESGPKRKRNTHHSNNNNSNTNNNNTSGSGANNCVDVTAAVAAATASVVDENNMFLSEENITSKDEPWAALNDSLDTSTELVDQSQMGNTYERETFVVNINDGSSIAVLDTSQSMKNIEHVYCTMVKATNDFKRMLNDMKQSFERRIEVLQKERDAAVSAMRVQVHADIDDPNISGSLHGNEIISAKKCANCNREALAECSLCRKTPYCSEFCQRKDWNAHQVECTRNPQTTTQQVMLLIDDQS
# B7: Fem-1 (protein)
# chain: MHAELYRTRKRWYESAWPGAGFWRGANDTLPVTNYITYPANFDQPDGQSLTPLTMAAMMGNVKFVKTLLSHYDVDLDRECNVIYDGMVVYGATALWVAAGMGHLQIVKMLVQAGAAINHNTKAQSSPLRAACYEGRLDIVEFLIDNGADVNATNLFNNNTLMIAAYKGHHLVVKTLLQNGSRANDQALCGATALHYAAESGHLDVVVALLDHGATLKKNELGITPALQAAERLHEDVLEAFIERPELMSLEEQITALELLGATYANDKIKYDVNKAYGYLLRAMQLRYSNPRGVIRKRVQPTVPAYDNWLETENLPELYAIKLNHHSIHMESLAIRERILGRNNPELPQAIIYRGAVMADQGRFYQCQVLWNYAIDLRMRNNVSVDRDLLRFAQLFAQILRVENHNLTLDHVLPVLAKCQQEIENNKFKIKEAKPNACPSLWQDQNNQNCITALYLIKIVTHLARRKKDQNIDEEHIQQLFLVVRKFIQNDTRLQDGQTLLHIAVNGVMPVDEFYTNEMCRFPCYATALVLVHCGASVVAVDSDRNTPLHILVTKVNTTQDRQAEMARILELFVEAGAHLDAVNAAGQTAATACKLPILANRLHAHQNAHTSLKCLAARSIATNRLNFKGLIPTQLEAFIQMHSVRKVLP
# B8: Cdk12 (protein)
# chain: MHASSAAATALVEYSDVSSEDFSDQEAGDLDADAGKGAGNIKKPKPAPDNQFSKGRLDAKPDKEGYDNYRSRRAEDSSDPVAAGSRQTSSSEATNPREEPSQASNTSKDELWGREIYMSSDSIDTDELEAEMKRQKRKKQKKEKHKHKSKKKSKKRKKKRAKSYSSIDSMSDNDINALLDRRYTPPTAPSKSNERTVSAAPSSFTPHNLKESSSPATPPPVRRPNTNSNYYGESSLETANSALGSNLQVTVTNKQSISNRLRSPPPSSRSSGNGPRFGNSPRTPPPSHYSSSGGGGVGSGSVVRDSRSSRYVNSPHKEDVSAHHRSSHDHGYQGRYSGAGSSSHDTRKVKRLSPELDRYNHQPSTPPHKRRKFSDGREVGLGNFEHSRHHSGKYERYSRDRYSRRSSRSPSVQHSRSRQSPSGGLSSGSNAFRHGGSHKHKYGTTVSSTPSHTTRTSKRASGTGTSGDRYSRSPRTSSRYMESSPPSPVGASGSHHYHHRRSPRMRQRTRGDSRRRSPSSASSESSASRSRSPTSRDLKHKREEYIKKISETSLFAELVKDRHKRQKALKEIIERQEENSNSNSNGALTINDNSSSVDGNTPNAADGRSAPGSGTPAAASTTSNGLQALGSKPDLDLNNIPMPNKQNDSVVSNPASNADVPDSVAQLKQPLLVPPFSASKNNIKPKSLTSLPLPPGMNVLDLAGARSPSPGQKKESDEKNVTSSGSANKSVLNLPMPPVIPGSEELSGDDDVIDSPEDFDAPAVGTVHGHGGGPGTTRQRPVILNRRDSRNNVRDWGERCVDVFEMIAQIGEGTYGQVYKARDHHTNDMVALKKVRLEHEKEGFPITAVREIKILRQLNHRNIVNLHEIVTDKQDAVEFRKDKGSFYLVFEYMDHDLMGLLESGMVDFNEENNASIMKQLLDGLNYCHKKNFLHRDIKCSNILMNNRGKVKLADFGLARLYNADDRERPYTNKVITLWYRPPELLLGEERYGPSIDVWSCGCILGELFVKRPLFQANAEMAQLETISKICGSPVPAVWPNVIKLPLFHTLKQKKTHRRRLREDFEFMPAPALDLLDKMLDLDPDKRITAEDALRSPWLRKINPDEMPTPQLPTWQDCHELWSKKRRRQMREQQESLPPTVIASTKYQQHGATMVGDA
# Tests used:
# Assay in all cases: MAPPIT interaction score (arbitrary units); higher = stronger binary interaction signal, active = hit call of the paper
# CG14282 = conditions: MAPPIT configuration: N-C; pair source set: RRS
# CG13965 = conditions: MAPPIT configuration: N-C; pair source set: screen_4
# CG14818 = conditions: MAPPIT configuration: N-N; pair source set: screen_2
# Tm1 = conditions: MAPPIT configuration: N-N; pair source set: screen_1
# dgrn = conditions: MAPPIT configuration: N-N; pair source set: screen_1
# CG15211 = conditions: MAPPIT configuration: N-N; pair source set: screen_2
# ReepB = conditions: MAPPIT configuration: N-C; pair source set: screen_3
# CG14074 = conditions: MAPPIT configuration: N-N; pair source set: screen_2
# Su(var)2-10 = conditions: MAPPIT configuration: N-C; pair source set: screen_3
# TrxT = conditions: MAPPIT configuration: N-N; pair source set: screen_2
# CG14535 = conditions: MAPPIT configuration: N-N; pair source set: screen_2
# CG15126 = conditions: MAPPIT configuration: N-N; pair source set: Curagen_high_conf
# Slob = conditions: MAPPIT configuration: N-N; pair source set: Curagen_high_conf
# CG14464 = conditions: MAPPIT configuration: N-N; pair source set: RRS
# 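Also: HEK293T cells with Epo stimulation, STAT-responsive firefly luciferase reporter, fold induction versus unstimulated cells divided by the larger fold induction of two negative controls lacking either bait or prey.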
binder,measurement,setting,value
B1,MAPPIT interaction score,CG14282,-0.281
B2,MAPPIT interaction score,CG13965,2.1
B3,MAPPIT interaction score,CG14818,5 (active)
same,MAPPIT interaction score,Tm1,2.36
same,MAPPIT interaction score,dgrn,0.165
B4,MAPPIT interaction score,CG15211,0.0202
same,MAPPIT interaction score,ReepB,1.56
B5,MAPPIT interaction score,CG14074,-0.404
same,MAPPIT interaction score,Su(var)2-10,1.09
same,MAPPIT interaction score,TrxT,-0.122
B6,MAPPIT interaction score,CG14535,0.95
B7,MAPPIT interaction score,CG15126,2.87 (active)
same,MAPPIT interaction score,Slob,0.0788
B8,MAPPIT interaction score,CG14464,0.381
